# Measurements as given in the supplement of paper PMC11417369.
# ± gives the standard deviation of the averaged measurements. In all, about 25,000 sequences were measured (“ln(normalized median fluorescence intensity)”: median about 10, highest 2% from about 12 on). The entries come from a sample that favours the highest values as a whole.
# System: PfAP2-G AP2 domain (GST-tagged)
# Assay: gcPBM binding intensity (ln(normalized median fluorescence intensity)); higher = stronger DNA binding
# Procedure, shortened: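 In this array assay, P. falciparum DNA-binding domains with a GST tag, expressed in E. coli, were applied for 1 h to primer-extended double-stranded 36-bp intergenic genomic probes and negative controls on an Agilent 4 × 180k array. Bound protein was visualised with Alexa488 anti-GST antibody at 488 nm. Binding intensity is the highest Masliner-normalised natural-log median intensity across replicate spots of either probe orientation.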
row,Sequence,gcPBM binding intensity (ln)
1,TATCTGTATATGTGTACACATATTCTTAACTCACGC [CACACA_site4255],11.7 ± 1
2,TACCTACACTTTTGGAGTACAATTAAAAAAAAAAAA [XGTACX_site1403],11.5 ± 1.1
3,ATAAGCTCATGCAGGTGTACACAAAAAGAAAAAAAA [XGTACX_site2433],11.6 ± 0.81
4,AAATGTAATATAAATAGTACATATTAAATAAAATTA [XGTACX_site6917],11.1 ± 0.88
5,TAATAATATATTTGTAGTACACAATTTTTTATAACT [XGTACX_site3951],11.6 ± 0.89
6,TATATAATATATTAATGTACGTTATATGTATTCCTT [XGTACX_site6140],11.2 ± 0.81
7,AACAGACATAGACACACACACATATATTTATTTATA [CACACA_site7571],10.11 ± 0.085
8,TATTTTATATGATAGGTGCATTTTTTTTTTTTTTTT [GTGCAC_site9757],10.4 ± 0.48
9,CATATATACGCATACACACACACACCCACACCCACA [CACACA_site1725],10.6 ± 0.52
10,ACCCAAGAGAAAAGAGAAAGAAATATGTGTATATTG [GTGCAC_negctrl_site214],9.92 ± 0.042
11,CACTTTATACGTAATTGTACTTTTTCTTTTTTTTAT [XGTACX_site3175],11.5 ± 0.86
12,AAAAAATACCAAAGGGGTACTTACACATAATACTTA [XGTACX_site2111],11.4 ± 1.1
13,AGAAAATATACAAAACGTACTTATATATTATATCTA [XGTACX_site3104],10.9 ± 0.69
14,GTTCCATATATTACATGTACATATTTTTACATTTAA [XGTACX_site660],11.2 ± 0.72
15,ATATATATTTTATATTGTACTTATTATTTTTAGGGC [XGTACX_site723],11.4 ± 0.81
16,GTGTGTGTATATATTTGTACATATATTTAAACATAT [XGTACX_site1074],11.4 ± 0.71
17,GTTTGTATAGGTTCATGTACAAAAAAAAAAAAAAAA [XGTACX_site537],11 ± 0.83
18,TTACCTCTTTGAAATATACACACTAAACATATCAAC [CACACA_site2455],10.1 ± 0.13
19,ACAATATGCAAAAAGTGTACACATTCATTTATATAA [XGTACX_site1061],11.7 ± 0.86
20,ATAAATAATATAAATACACACTAAAAAAGATATATA [CACACA_site6397],10.01 ± 0.014

row,Sequence,gcPBM binding intensity (ln)
1,TTAAAATTAAAAATAGGTACACATATGAACAAGGAC [XGTACX_site1180],11.5 ± 0.78
2,AAAAATTACCCTTGTGTACACATATATTATCTGTAT [CACACA_site4513],11.6 ± 0.95
3,ATATAATAGTTATATTGTACATAAATTATACACCTT [XGTACX_site628],11 ± 0.5
4,TATTTTTTAAAAAAATGTCATAAAATTTCTTTTTTC [XGTACX_negctrl_site271],9.9
5,TAGGTGTTAAAAAATACACACACAAAAAAAAAAAAA [CACACA_site7927],9.93 ± 0.45
6,CCCCCCCACAGACACACACACATACATACCACATAT [CACACA_site2306],11.8 ± 0.76
7,TACATATTTTTTATGTGTACATATTTTTTATGTGTA [XGTACX_site443],11.4 ± 0.76
8,TTTTTAAAACATCACTGTACCCGTTATGGTGAACAT [XGTACX_site3483],11.7 ± 1.2
9,ATATGTACAAATTATACACACATGTACAATTATATA [CACACA_site1253],11.3 ± 0.79
10,TATTCCCCCCAACACACACACACACCGACATACCAC [CACACA_site8723],11.8 ± 1.1
11,AAAGAAAATAGGTGTACACATAATAAATACAGCTAT [CACACA_site5917],11.7 ± 1.1
12,GCTTATTTTAATTCTTGTACTTATTTATATACAAAT [XGTACX_site2099],11.2 ± 0.83
13,TTAAAAATGATTGAATGTACAGATTAATATAATTTT [XGTACX_site7394],10.7 ± 0.28
14,TAAAATTTTTTATTCACACAAATATAGTTATATATA [CACACA_site5348],9.81 ± 0.16
15,GCTTAATACAGAATAACACACAAAATAAATAAATAA [CACACA_site4041],10 ± 0.12
16,AGATATTTTTCTTAAGTACACACTAATTAGAAACTA [CACACA_site7897],11.3 ± 0.93
17,CCAGTGTGCACCTTGCGTACATATTAAATTAATTAA [XGTACX_site3729],11.5 ± 0.96
18,AATGAAATAAAATAAAGTACATATATGTAAAAGTAG [XGTACX_site5650],11.4 ± 0.79
19,GTTTTTGAGTAGTACACACACAATAAGGATGGATTC [CACACA_site3192],11.5 ± 0.97
20,TTACATATTATACGAAGTACGTACAAATACTTATAT [XGTACX_site8598],11.7 ± 0.81

row,Sequence,gcPBM binding intensity (ln)
1,TATATCATCATGTATGTACACACATACATATATTAT [CACACA_site8387],11.2 ± 0.72
2,CTTTAACCATATATGTGTACGTATTTTATTCATATT [XGTACX_site6212],11.8 ± 1.1
3,AAATAAATAAATAGACGTACAAAAATATTATACATT [XGTACX_site6776],11.2 ± 0.8
4,ATATTTTCTAATCAATGTACTTATTCTACACATTAA [XGTACX_site5774],11.3 ± 0.92
5,ATATTATATTGGATGTTGCACTTAACAAAAGGATAT [GTGCAC_site9478],10.2 ± 0.23
6,TTAACAAAATTTCCGTGTACGTAAATAAGAACATAG [XGTACX_site7200],11.8 ± 0.95
7,TTACATGTAAAAGGTACACACATTAGATATACAAAT [CACACA_site6651],11.3 ± 0.84
8,TTACATGTACAAAAGTTGCACTTCATACACTTTTAT,11.1 ± 0.61
9,ACATATTTTATTTTTTGTACACATATATTATTTTTT [XGTACX_site6528],11.3 ± 0.66
10,GACATTTGTGAGCTTGAGCCGTCAAACCACTAAATA [CACACA_negctrl_site552],9.99 ± 0.028
11,TTATCACATTATTGCACACACATAAAGAAAAAAATA [CACACA_site2841],10.4 ± 0.5
12,ATATATATATATAATGCACACATTATGAATTATGTA [CACACA_site3384],9.9 ± 0.42
13,TATATAATGGTAAAAACACACAAATATGAAGATGTT [CACACA_site722],9.87 ± 0.16
14,AATATGTAATAGTGTACACATATATCTGTATTTATG [CACACA_site4252],11.6 ± 0.91
15,ATTATACAAAATGGTAAGGAAAAGGAAATTTTTTTT [CACACA_negctrl_site1090],9.77 ± 0.014
16,TTTTTTTTTTTTTTTTTTTTTTTATGTTCTTAAAAA [GTGCAC_negctrl_site62],9.56 ± 0.35
17,GTACAAAAAAAGTGTACACAAAGTAAGACTTTAATT [CACACA_site5068],11.7 ± 0.83
18,TGAAAATAATTATAGGTGCATAAACATACGGATCTT,10.21 ± 0.021
